Targets with a hit are over-represented here; the source holds about 8,800 in all. About 0.5% of all pairs of compound and target were hits.
The targets below were run with CC(C)(O)CC(=O)NCCn1ccc2ncnc(Nc3ccc(Oc4cccc(C(F)(F)F)c4)c(Cl)c3)c21 (assay: log2 fold change, soluble protein after heating vs DMSO (PISA); higher = thermal stabilisation; K562 lysate, 10 uM; active = over 0.2 and 3.5 SD of the protein, either way, in both replicates (recomputed)).
Summary of the method: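 Following dounce homogenisation of K562 pellets in PBS pH 7.4 with 1 mM MgCl2, crude extract at 1 mg/mL protein was incubated for 30 min with 10 μM compound. Aliquots were then heated for 3 min over 48°C-58°C and pooled, NP-40 was added to 0.5% at 4°C, and soluble protein was recovered as the supernatant at 21,000xg for 90 min. Channel-sum-equalised TMTpro 16plex LC-MS/MS quantified this protein. Each value, from duplicates, is a log-two fold change in thermal stability relative to solvent controls.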

UniProt Q96G25, sequence (Q96G25 whole entry, looked up): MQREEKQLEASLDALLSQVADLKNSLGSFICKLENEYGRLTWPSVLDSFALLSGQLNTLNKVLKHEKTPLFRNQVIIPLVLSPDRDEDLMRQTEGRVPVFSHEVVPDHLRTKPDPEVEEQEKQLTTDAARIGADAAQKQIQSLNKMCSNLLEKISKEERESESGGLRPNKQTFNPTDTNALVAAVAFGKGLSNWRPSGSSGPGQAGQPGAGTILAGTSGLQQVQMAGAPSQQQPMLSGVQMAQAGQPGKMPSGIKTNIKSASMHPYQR
UniProt Q13601, sequence (Q13601 whole entry, looked up): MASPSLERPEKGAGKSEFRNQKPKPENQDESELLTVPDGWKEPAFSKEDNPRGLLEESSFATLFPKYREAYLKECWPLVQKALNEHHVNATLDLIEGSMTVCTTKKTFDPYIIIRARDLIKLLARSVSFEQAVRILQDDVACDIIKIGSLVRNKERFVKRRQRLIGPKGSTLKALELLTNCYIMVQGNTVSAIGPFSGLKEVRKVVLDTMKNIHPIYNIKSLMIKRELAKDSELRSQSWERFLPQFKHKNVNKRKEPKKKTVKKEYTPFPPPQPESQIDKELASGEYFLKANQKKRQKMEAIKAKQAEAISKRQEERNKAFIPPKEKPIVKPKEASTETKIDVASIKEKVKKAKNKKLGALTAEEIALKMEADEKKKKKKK
UniProt O95239, sequence (O95239 whole entry, looked up): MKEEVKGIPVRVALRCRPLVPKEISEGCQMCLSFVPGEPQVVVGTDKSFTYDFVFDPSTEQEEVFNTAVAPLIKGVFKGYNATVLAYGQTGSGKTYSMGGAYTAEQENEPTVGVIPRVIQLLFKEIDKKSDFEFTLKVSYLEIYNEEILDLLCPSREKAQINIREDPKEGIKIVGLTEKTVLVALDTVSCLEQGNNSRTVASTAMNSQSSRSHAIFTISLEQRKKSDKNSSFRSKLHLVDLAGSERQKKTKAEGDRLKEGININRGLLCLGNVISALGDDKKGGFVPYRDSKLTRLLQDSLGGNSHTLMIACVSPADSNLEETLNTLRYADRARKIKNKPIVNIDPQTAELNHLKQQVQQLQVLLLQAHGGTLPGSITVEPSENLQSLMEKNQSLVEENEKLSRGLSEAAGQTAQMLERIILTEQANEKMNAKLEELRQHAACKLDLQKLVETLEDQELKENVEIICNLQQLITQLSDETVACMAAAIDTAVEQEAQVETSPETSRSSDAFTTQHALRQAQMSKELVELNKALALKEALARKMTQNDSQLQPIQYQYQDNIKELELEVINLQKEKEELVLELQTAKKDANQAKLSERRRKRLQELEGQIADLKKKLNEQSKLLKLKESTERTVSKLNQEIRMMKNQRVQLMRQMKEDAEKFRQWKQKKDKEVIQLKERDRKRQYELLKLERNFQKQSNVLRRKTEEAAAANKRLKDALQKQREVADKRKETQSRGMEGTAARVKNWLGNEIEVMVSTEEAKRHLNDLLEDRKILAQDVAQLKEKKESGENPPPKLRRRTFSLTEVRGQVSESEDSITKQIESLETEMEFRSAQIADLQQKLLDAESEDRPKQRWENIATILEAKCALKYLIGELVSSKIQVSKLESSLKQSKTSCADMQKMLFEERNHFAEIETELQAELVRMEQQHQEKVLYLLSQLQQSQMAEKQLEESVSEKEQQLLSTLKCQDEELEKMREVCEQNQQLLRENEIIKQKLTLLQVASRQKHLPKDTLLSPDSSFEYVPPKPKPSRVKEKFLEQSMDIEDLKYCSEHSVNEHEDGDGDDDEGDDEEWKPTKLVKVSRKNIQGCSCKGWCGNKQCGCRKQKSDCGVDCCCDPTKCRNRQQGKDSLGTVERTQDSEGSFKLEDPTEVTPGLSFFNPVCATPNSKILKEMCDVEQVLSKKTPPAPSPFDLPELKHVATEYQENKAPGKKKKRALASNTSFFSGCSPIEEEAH
UniProt Q8IVT5, sequence (Q8IVT5 whole entry, looked up): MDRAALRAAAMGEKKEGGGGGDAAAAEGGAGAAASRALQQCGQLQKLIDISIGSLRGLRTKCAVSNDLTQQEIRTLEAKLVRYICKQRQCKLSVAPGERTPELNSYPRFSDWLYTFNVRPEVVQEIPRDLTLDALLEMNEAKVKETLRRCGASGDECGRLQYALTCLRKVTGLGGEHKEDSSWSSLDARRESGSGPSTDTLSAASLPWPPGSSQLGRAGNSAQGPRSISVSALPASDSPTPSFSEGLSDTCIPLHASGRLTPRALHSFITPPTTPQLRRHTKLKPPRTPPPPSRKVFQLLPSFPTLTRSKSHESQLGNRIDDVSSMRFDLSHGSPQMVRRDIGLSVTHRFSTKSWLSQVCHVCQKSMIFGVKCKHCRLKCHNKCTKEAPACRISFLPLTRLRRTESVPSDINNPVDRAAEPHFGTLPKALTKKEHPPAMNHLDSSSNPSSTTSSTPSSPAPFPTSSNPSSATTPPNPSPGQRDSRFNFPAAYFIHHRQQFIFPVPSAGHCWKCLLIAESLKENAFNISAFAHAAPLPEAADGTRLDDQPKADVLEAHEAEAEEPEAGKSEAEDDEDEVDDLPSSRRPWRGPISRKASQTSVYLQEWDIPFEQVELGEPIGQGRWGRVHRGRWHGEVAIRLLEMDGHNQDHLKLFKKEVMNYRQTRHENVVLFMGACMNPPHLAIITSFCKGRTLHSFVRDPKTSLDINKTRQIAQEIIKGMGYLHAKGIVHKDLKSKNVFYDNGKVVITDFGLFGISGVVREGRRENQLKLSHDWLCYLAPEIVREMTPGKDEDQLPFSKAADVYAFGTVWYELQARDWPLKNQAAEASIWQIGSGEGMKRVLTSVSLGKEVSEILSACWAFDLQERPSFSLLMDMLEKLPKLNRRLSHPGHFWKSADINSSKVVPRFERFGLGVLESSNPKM
UniProt Q15031, sequence (Q15031 whole entry, looked up): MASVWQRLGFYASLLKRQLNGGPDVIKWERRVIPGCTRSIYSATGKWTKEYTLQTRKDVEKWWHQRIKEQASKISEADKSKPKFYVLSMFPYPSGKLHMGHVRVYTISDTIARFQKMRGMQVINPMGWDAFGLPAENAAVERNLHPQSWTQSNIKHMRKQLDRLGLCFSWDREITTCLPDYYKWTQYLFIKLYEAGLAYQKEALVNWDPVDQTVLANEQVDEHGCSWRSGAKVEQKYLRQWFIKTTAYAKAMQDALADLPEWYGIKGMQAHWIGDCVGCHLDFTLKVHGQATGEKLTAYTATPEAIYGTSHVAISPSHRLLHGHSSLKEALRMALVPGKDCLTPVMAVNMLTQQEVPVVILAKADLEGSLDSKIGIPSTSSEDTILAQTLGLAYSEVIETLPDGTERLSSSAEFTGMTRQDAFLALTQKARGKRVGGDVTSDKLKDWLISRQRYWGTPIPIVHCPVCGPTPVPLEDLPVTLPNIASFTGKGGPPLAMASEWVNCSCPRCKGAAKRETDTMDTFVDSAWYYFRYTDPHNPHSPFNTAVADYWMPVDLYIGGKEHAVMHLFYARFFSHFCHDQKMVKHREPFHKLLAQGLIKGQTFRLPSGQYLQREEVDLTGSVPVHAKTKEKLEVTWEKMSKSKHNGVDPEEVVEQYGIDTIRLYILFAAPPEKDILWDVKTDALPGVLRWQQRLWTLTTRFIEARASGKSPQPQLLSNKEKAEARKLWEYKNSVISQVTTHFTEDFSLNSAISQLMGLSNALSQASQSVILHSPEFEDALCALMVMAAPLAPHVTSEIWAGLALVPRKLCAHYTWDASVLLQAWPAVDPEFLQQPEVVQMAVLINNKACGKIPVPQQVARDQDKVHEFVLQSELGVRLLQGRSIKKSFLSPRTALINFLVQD
UniProt P27361, sequence (P27361 whole entry, looked up): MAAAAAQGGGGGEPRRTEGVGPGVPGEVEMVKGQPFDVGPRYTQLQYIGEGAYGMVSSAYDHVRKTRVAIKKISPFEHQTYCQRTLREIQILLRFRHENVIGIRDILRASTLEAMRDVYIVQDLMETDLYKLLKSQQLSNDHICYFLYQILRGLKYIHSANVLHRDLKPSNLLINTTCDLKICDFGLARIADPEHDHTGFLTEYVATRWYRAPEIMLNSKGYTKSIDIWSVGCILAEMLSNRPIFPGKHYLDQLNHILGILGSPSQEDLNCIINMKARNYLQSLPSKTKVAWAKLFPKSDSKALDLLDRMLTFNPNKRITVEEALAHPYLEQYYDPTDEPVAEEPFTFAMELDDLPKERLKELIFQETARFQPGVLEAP
UniProt P40692, sequence (P40692 whole entry, looked up): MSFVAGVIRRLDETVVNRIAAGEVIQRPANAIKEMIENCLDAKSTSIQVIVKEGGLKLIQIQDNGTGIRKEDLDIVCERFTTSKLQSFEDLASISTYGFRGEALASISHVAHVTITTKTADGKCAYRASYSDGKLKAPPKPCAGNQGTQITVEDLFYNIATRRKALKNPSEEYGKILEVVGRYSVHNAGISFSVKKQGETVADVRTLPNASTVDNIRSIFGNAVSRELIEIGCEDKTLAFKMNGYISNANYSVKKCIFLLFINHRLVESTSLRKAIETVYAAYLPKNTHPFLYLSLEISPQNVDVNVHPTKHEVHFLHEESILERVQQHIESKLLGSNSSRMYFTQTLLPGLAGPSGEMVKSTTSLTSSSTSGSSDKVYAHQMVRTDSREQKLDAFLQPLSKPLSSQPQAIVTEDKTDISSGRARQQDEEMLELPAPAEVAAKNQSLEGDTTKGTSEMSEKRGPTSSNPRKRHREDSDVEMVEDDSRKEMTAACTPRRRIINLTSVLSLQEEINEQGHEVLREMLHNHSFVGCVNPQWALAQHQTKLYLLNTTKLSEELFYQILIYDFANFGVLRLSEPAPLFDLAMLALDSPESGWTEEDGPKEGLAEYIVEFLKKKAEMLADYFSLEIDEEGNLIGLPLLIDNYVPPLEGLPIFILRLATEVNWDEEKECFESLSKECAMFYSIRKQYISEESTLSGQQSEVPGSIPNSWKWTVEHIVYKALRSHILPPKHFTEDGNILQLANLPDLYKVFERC
UniProt O14880, sequence (O14880 whole entry, looked up): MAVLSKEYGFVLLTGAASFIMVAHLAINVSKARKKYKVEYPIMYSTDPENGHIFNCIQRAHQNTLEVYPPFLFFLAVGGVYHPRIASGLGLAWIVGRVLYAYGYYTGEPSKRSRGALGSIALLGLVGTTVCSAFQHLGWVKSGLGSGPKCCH

log2 fold change, inactive:
MED16 (UniProt Q9Y2X0) 0.046, LAP3 (UniProt P28838) -0.103, LUZP1 (UniProt Q86V48) -0.012, KSR1 (UniProt Q8IVT5) 0.021, LTN1 isoform 3 (UniProt O94822) -0.066, MAP2K3 isoform 3 (UniProt P46734) -0.008, MRPL46 (UniProt Q9H2W6) 0.026, MCU (UniProt Q8NE86) -0.021, KIF14 (UniProt Q15058) 0.003, KIF15 (UniProt Q9NS87) -0.022, MAP3K4 (UniProt Q9Y6R4) 0.005, LIMS1 isoform 3 (UniProt P48059) 0.023, KIF11 (UniProt P52732) 0.01, KIFC1 (UniProt Q9BW19) 0.007, MAT2B (UniProt Q9NZL9) -0.006, MFF isoform 2 (UniProt Q9GZY8) -0.033, KPNA2 (UniProt P52292) -0.023, MED8 isoform 2 (UniProt Q96G25) 0.036, MAPK8 isoform 3 (UniProt P45983) 0.025, MGST3 (UniProt O14880) -0.046, KIF4A (UniProt O95239) 0.003, MPP1 (UniProt Q00013) -0.002, MAP4 (UniProt E7EVA0) -0.185, LARS2 (UniProt Q15031) 0.156, LIMK2 isoform 3 (UniProt P53671) 0.018, KPNA4 (UniProt O00629) 0.002, MAP7D3 (UniProt Q8IWC1) -0.019, METTL7A (UniProt Q9H8H3) -0.025, LYN (UniProt P07948) 0.068, LUC7L (UniProt Q9NQ29) 0.027, LYSMD3 (UniProt Q7Z3D4) -0.046, KRR1 (UniProt Q13601) 0.042, METTL2A (UniProt Q96IZ6) 0.068, MARK3 (UniProt P27448) -0.016, MLH1 (UniProt P40692) -0.035, KLC2 (UniProt Q9H0B6) 0.008, MCCC1 (UniProt Q96RQ3) -0.042, MAPK3 (UniProt P27361) -0.018, MITD1 (UniProt Q8WV92) 0.01

From the supplement of paper PMC10849652
